Measurements: PubChem BioAssay AID588342 (National Center for Advancing Translational Sciences (NCATS), 2011)
“And” between values parts separate entries of the source, which are not always exact repeats. Equal values may be shown once. Among all 360,000 compounds or so, about 25,000 (6.9%) were called active. Inconclusive results (about 9%) are left out. The call rests on the fitted dose curve; in most records, active means well fitted inhibition curve with a large enough effect; inconclusive means small, poorly fitted or top-dose-only effect; inactive means flat fitted curve, though single readings scatter. For the sample, actives were picked, then their nearest neighbours and some compounds at random. Where a structure was tested more than once in an assay, its records may differ in their call.

target: Luciferin 4-monooxygenase (Photinus pyralis) (UniProt P08659); experiment: qHTS profiling assay for firefly luciferase inhibitor/activator using purifed enzyme and Km concentrations of substrates (counterscreen for miR-21 project); conditions: purified FLuc, luminescence inhibition; series mostly up to 57.5 µM; activity change, negative = inhibition: at the top concentration; further: nearly all actives have a fitted effect of over 55% in size;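 on activity change, negative = inhibition: plate controls were vehicle for no effect and reference inhibitor for full effect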
Sequence (P08659 whole entry, looked up): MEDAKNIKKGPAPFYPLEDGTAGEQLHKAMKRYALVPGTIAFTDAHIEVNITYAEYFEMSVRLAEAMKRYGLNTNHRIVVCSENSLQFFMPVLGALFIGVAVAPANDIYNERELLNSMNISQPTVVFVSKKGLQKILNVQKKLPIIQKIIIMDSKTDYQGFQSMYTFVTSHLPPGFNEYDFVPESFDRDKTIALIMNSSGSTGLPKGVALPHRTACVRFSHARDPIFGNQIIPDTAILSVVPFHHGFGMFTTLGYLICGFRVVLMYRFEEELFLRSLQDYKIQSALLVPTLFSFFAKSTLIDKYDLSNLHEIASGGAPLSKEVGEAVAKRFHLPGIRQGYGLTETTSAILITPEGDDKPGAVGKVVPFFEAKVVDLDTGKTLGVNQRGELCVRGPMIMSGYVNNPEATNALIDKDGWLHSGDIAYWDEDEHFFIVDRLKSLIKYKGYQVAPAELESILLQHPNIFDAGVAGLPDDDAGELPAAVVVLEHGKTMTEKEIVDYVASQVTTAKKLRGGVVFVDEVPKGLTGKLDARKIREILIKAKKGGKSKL
Summary of the method: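 Purified P. pyralis luciferase, 10 nM final, with Km-level 10 uM D-luciferin and 10 uM ATP in 50 mM Tris acetate pH 7.5, 10 mM Mg acetate, 0.01% Tween-20, 0.05% BSA; 6-point qHTS titration about 60 µM downward; luminescence read.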
Potency means the concentration at half of the fitted maximal effect.

| Structure (SMILES) | activity change, negative = inhibition | Potency |
| --- | --- | --- |
| Cc1ccc2c(c1)C1CN(C)CCC1N2S(=O)(=O)c1cccc(F)c1 (configuration not stated) | 3% (inactive) |  |
| CCN(Cc1ccccc1)S(=O)(=O)c1ccc2c(c1)CCCN2C(C)=O | -8.62% (inactive) |  |
| O=C(Nc1ccc2c(c1)CCC2)c1cccc(S(=O)(=O)Nc2ccccc2Cl)c1 |  | 21.3 µM (active) |
| Cn1ncc(Br)c1C(=O)NCc1cccs1 | -1.21% (inactive) |  |
| COc1ccc(CCNC(=O)CCCCn2c(=O)c3ccccc3n(Cc3ccccc3C)c2=O)cc1OC | -1.31% (inactive) |  |
| CCOc1cccc2cc(-c3cn4c(n3)sc3cc(C)ccc34)c(=O)oc12 |  | 0.426 µM (active) |
| CCCCn1c(=O)c2oc3ccccc3c2n(CC(=O)Nc2ccccc2OC)c1=O | -0.61% (inactive) |  |
| COc1ccc2c(CC(=O)OCC(=O)Nc3ccccc3[N+](=O)[O-])coc2c1 | -0.294% (inactive) |  |
| CCOC(=O)N1CCN(C(=O)C(=O)Nc2sc3c(c2C#N)CC(C)(C)OC3)CC1 |  | 16.9 µM (active) |
| CCCCCCCCC(=O)NCCOc1ccccc1 | -2.85% (inactive) |  |
| COc1ccc(/C=C/C(=O)Nc2ccc3c(c2)OCCO3)cc1OC |  | 23.9 µM (active) |
| Cc1ccc(NC(=O)NC(C)c2c(-n3cccc3)sc(C)c2C)c(C)c1 (configuration not stated) | -8.67% (inactive) |  |
| O=S(=O)(c1ccc(Sc2nnc3ccccn23)nc1)N1CCOCC1 | 1.11% (inactive) |  |
| CC(C)(CNC(=O)CNC(=O)C1CCCCC1)N1CCOCC1 | -0.324% (inactive) |  |
| Cc1cc(Cl)ccc1OCCCC(=O)NCc1ccncc1 | -4.06% (inactive) |  |
| O=c1c2c(nc3cc(-c4cccc(Cl)c4)[nH]n13)CCCC2 |  | 0.478 µM (active) |
| O=C(CCc1nc2ccccc2c(=O)[nH]1)OCC(=O)c1cccc(Cl)c1 | 7.71% (inactive) |  |
| Cc1ccc(Cn2c(=O)n(Cc3nc(-c4ccccc4)no3)c(=O)c3cc4c(cc32)OCO4)cc1 | -5.64% (inactive) |  |
| COc1ccc2nc(C)cc(Nc3cccc(C(=O)O)c3)c2c1 | 2.77% (inactive) |  |
| Cc1cccc(C(=O)Nc2ccc(S(=O)(=O)N3CCCCC3c3cccnc3)cc2)c1 (configuration not stated) | 3.83% (inactive) |  |
| COc1ccc(-n2ccn(CC(=O)Nc3ccc(C)c(C)c3)c(=O)c2=O)cc1OC | -7.6% (inactive) |  |
| COC(=O)C1C(=O)c2c([nH]c(C(=O)OCCSC)c2C)CC1C (configuration not stated) |  | 7.57 µM (active) |

| Structure (SMILES) | activity change, negative = inhibition | Potency |
| --- | --- | --- |
| Cc1cccc(NC(=O)Nc2ccc(OCc3ccccc3)cc2)n1 | -1.92% (inactive) |  |
| O=C(Nc1nnc(S(=O)(=O)N2CCCCCC2)s1)c1cccc(Br)c1 |  | inactive and 26.9 µM (active) |
| Cc1ccc(C)c(OCC(=O)NNC(=O)C2CCC2)c1 | 8.82% (inactive) |  |
| O=C(NNC(=O)C1CCC1)c1ccccc1 | 0.634% (inactive) |  |
| Cc1cccc(OCCC(=O)Nc2ccccc2C(N)=O)c1 | -0.608% (inactive) |  |
| O=C(CSc1nc(=O)[nH]c2c1CCCC2)Nc1cc(C(F)(F)F)ccc1Cl | -12.1% (inactive) |  |
| O=C(CCN1C(=O)/C(=C/c2cccs2)SC1=S)NNC(=O)c1cccc(O)c1 | -7.67% (inactive) |  |
| CC(=O)Nc1ccc(S(=O)(=O)N2CCn3cccc3C2C)cc1 (configuration not stated) | -1.34% (inactive) |  |
| COc1ccc(-c2cc(C(F)(F)F)nc(NCc3cccnc3)n2)cc1 | 2.9% (inactive) |  |
| Cc1ccoc1C(=O)Nc1cccc(Oc2ccccc2)c1 |  | 6.75 µM (active) |
| Cc1c(Br)c([N+](=O)[O-])nn1CC(=O)N1CCN(Cc2ccccc2)CC1 |  | 13.5 µM (active) |
| O=[N+]([O-])c1ccc(NCCCO)c(C(F)(F)F)c1 |  | inactive |
| O=C1C2C3C=CC(C3)C2C(=O)N1c1ccc(-c2nc3ccccc3c(=O)o2)cc1 (configuration not stated) |  | 9.53 µM (active) |
| O=C(c1ccc2c(c1)N(Cc1ccccc1)C(=O)c1ccccc1S2(=O)=O)N1CCC(Cc2ccccc2)CC1 | 2.38% (inactive) |  |
| Cc1cccc(Cn2c(=O)n(CCC(=O)NCCc3ccc(Cl)cc3)c(=O)c3sccc32)c1 | -3.53% (inactive) |  |
| CCC(C)Nc1oc(-c2ccc(COc3ccc(Cl)cc3)o2)nc1C#N (configuration not stated) | 0.311% (inactive) |  |
| O=C1C=C(c2cc(C(F)(F)F)cc(C(F)(F)F)c2)C[C@@H](c2ccc3c(c2)OCO3)C1 | 2.27% (inactive) |  |
| Cc1ccsc1C(=O)OCC(=O)Nc1cccc(F)c1 | -19.3% (inactive) |  |
| Cc1ccc(NC(=O)c2csc3c2CCCC3)cc1 |  | 4.26 µM (active) |
| CC(CC(=O)Nc1ccccc1)n1ccnc1 (configuration not stated) | -1.48% (inactive) |  |
| CC(=O)N1c2ccccc2CC1C(=O)N1CCN(c2ccc(F)cc2)CC1 (configuration not stated) | -0.433% (inactive) |  |
| Cc1cc(C)nc(Nc2n[nH]c(-c3ccccc3N)n2)n1 |  | 0.953 µM (active) |

| Structure (SMILES) | activity change, negative = inhibition | Potency |
| --- | --- | --- |
| COc1cc(SC)ccc1C(=O)Nc1cc(C)ccn1 |  | 1.35 µM (active) |
| O=S(=O)(NCc1ccccc1Cl)c1cnc[nH]1 | -0.378% (inactive) |  |
| COc1ccc(C2(C)ON(c3ccccc3C(F)(F)F)C2=O)cc1 (configuration not stated) | 0.0812% (inactive) |  |
| CCc1c(C)sc(NC(=O)c2ccc(Br)o2)c1C(=O)OC | -14.9% (inactive) |  |
| O=C1CCNCCN1[C@H](CO)Cc1ccccc1 | 1.19% (inactive) |  |
| CC1CCCCN1S(=O)(=O)c1ccc(F)c(C(=O)Nc2ccccc2C(F)(F)F)c1 (configuration not stated) | -1.59% (inactive) |  |
| O=C(CSc1nnc2c(n1)[nH]c1ccccc12)NC1CCCCC1 | -1.35% (inactive) |  |
| COc1cc2nc(Cl)nc(NCCO)c2cc1OC | -2.87% (inactive) |  |
| COc1ccc(C/C(C)=N/NC(=O)c2cc(C)oc2C)cc1 | -11.8% (inactive) |  |
| COc1ccc(NC(=O)CSc2nnc(C3CC3)n2C)cc1S(=O)(=O)N1CCCCC1 | 5.35% (inactive) |  |
| Cc1ccc(S(=O)(=O)c2ccc(Cl)cc2)cc1S(=O)(=O)NC(C(=O)O)C(C)C (configuration not stated) | -1.66% (inactive) |  |
| Cc1ccccc1C(=O)Nc1cc(C)c(O)c(-c2nc3ccccc3o2)c1 | -14.4% (inactive) |  |
| CCCCCCOC(=O)NCC(O)c1ccccc1 (configuration not stated) |  | 12 µM (active) |
| O=C(CSc1ncn[nH]1)NCc1ccc2c(c1)OCO2 | 1.02% (inactive) |  |
| CSc1ccccc1NC(=O)c1cnc2sc(C)cn2c1=O |  | 5.36 µM (active) |
| COc1ccc(-c2nc(Cn3c(=O)cc(C)c4c(C)nn(-c5ccccc5)c43)c(C)o2)cc1OC | -0.0045% (inactive) |  |
| O=C(CN1CCN(S(=O)(=O)c2cccc(Cl)c2)CC1)N1CCCCC1 | 6.07% (inactive) |  |
| CCn1c(CSc2nc(C)cc(C)n2)nnc1SCC(N)=O | 0.421% (inactive) |  |
| CCS(=O)(=O)C1=NSC2=NC(=O)/C(=C\c3ccc(OS(=O)(=O)c4ccccc4)cc3)C(=N)N21 | -9.36% (inactive) |  |
| O=C(CCSCc1cccc(F)c1)NCc1ccccc1 | -13.1% (inactive) |  |
| NC(=O)c1ccc(NC(=O)COC(=O)c2ccc([N+](=O)[O-])cc2)cc1 | -0.303% (inactive) |  |
| CS(=O)(=O)c1ccc2nc(NC(=O)c3ccc(Cl)nc3)sc2c1 |  | 21.3 µM (active) |

| Structure (SMILES) | activity change, negative = inhibition | Potency |
| --- | --- | --- |
| Cc1ccc(C(=O)CSc2ccccc2C(=O)O)cc1 |  | 4.26 µM (active) |
| COc1ccc(NC(=O)c2sccc2SCC#N)cc1 |  | 13.5 µM (active) |
| COc1ccc(-c2noc(-c3ccc(C)cc3)n2)cc1 |  | 1.51 µM (active) |
| COc1ccccc1OCCCC(=O)Nc1ccc2c(c1)OCCO2 | -18.1% (inactive) |  |
| COc1cc2ccccc2cc1C(=O)Nc1ccc(N2CCOCC2)cc1 | 7.87% (inactive) |  |
| O=C(c1ccc2c(c1)OCO2)N1CCOCC1 | -1.93% (inactive) |  |
| S=c1[nH]nc(/C=C/c2ccccc2)o1 |  | 26.9 µM (active) |
| Cc1ccc(C(=O)OCC(=O)NCc2cc(C)c(O)c(C)c2)cc1S(=O)(=O)N1CCCCC1 | -2.52% (inactive) |  |
| CC(=O)c1c(Nc2ccccc2)sc(C(=O)c2ccccc2)c1C | -3.32% (inactive) |  |
| O=C(OCc1nnc(-c2ccccc2)o1)c1cc(=O)[nH]c2ccccc12 | 4.33% (inactive) |  |
| Cc1cccc(NC(=O)CSCC(=O)Nc2nnc(C3CC3)s2)c1 | -3.15% (inactive) |  |
| Nc1nonc1C(=O)NCCc1ccccc1 | -0.421% (inactive) |  |
| COc1ccccc1NC(=O)c1cc(Cl)nnc1Cl | -4.24% (inactive) |  |
| Cc1ccsc1/C=C1\SC(N2CCOCC2)=NC1=O |  | 10.7 µM (active) |
| O=C1/C(=C/c2ccc(F)cc2)SC(=S)N1CCCC(=O)N1CCCCC1CCO (configuration not stated) | -5.92% (inactive) |  |
| COc1ccc(C2NC(=S)NC3=C2CCc2ccccc23)cc1OC (configuration not stated) | 4.29% (inactive) |  |
| Cc1ccc(OCCSc2nc3ccc(NC(=O)COc4ccc(C)cc4)cc3s2)cc1 | 1.87% (inactive) |  |
| Cc1nnc(SCC(=O)NCc2ccccc2Cl)c2nn(-c3ccccc3)c(C)c12 | -15.3% (inactive) |  |
| CCOc1ccc(NC(=O)c2cn(C3CCCCC3)c(=O)c3c2c2ccccc2n3C)cc1 | 0.366% (inactive) |  |
| Cc1cc(C)c2nc3nc(C)cc(C)c3c(N)c2c1 |  | 15.1 µM (active) |
| Cc1ccc2cc(C#N)c(SCC(=O)NCC3CCCO3)nc2c1C (configuration not stated) | 1.51% (inactive) |  |
| O=C(CCCn1c(=O)c2cccn2c2cccnc21)NCc1ccc(F)cc1 | 7.61% (inactive) |  |

| Structure (SMILES) | activity change, negative = inhibition | Potency |
| --- | --- | --- |
| COc1ccccc1C(=O)NNC(=O)CCN1C(=O)/C(=C\c2ccccc2)SC1=S | 2.85% (inactive) |  |
| O=C(/C=C/c1ccccc1)c1ccoc1 |  | 15.1 µM (active) |
| COc1ccc(NC(=O)C/C(C)=N/NC(=O)c2cnccn2)cc1Cl | 0.369% (inactive) |  |
| Cc1ccccc1NC(=O)c1cc(S(=O)(=O)Nc2cccc(C(=O)O)c2)ccc1Cl | -5.3% (inactive) |  |
| COc1ccc(-c2cn[nH]c2-c2ccc(OC)cc2)cc1 | 4.38% (inactive) |  |
| COc1cccc(CNC(=O)C2CCC(CNS(=O)(=O)c3cccs3)CC2)c1 (configuration not stated) | -0.944% (inactive) |  |
| CCN(CC(=O)NCc1ccc(Cl)cc1)C(=O)c1c(C)noc1C | -12.6% (inactive) |  |
| CC(=O)NC(c1cccs1)c1cc(Br)c2cccnc2c1O (configuration not stated) | -0.554% (inactive) |  |
| Cc1occc1C(=O)Nc1nnc(-c2ccncc2)s1 | -0.684% [at 2.3 µM] (inactive) |  |
| FC(F)(F)c1cccc(NC(=S)Nc2cccc(Cl)c2)c1 | 1.4% (inactive) |  |
| Cc1nn(C(C)C(=O)Nc2ccc(C(C)C)cc2)c(=O)c2c1sc1ccccc12 (configuration not stated) | -10.5% (inactive) |  |
| Brc1ccc(-c2csc(N/N=C/c3ccc4c(c3)OCO4)n2)cc1 | -4.27% (inactive) |  |
| CCOc1cccc(CC(=O)N2CCc3c([nH]c4ccccc34)C2c2ccc(F)cc2)c1OCC (configuration not stated) | 1.15% (inactive) |  |
| COc1ccc(NS(=O)(=O)c2ccc(NC(=O)c3ccc(N(C)S(C)(=O)=O)cc3)cc2)cc1 | 8.07% (inactive) |  |
| CCOC(=O)NC(=O)CSc1nnc(SCCC(=O)O)s1 | 2.64% (inactive) |  |
| Cc1ccc(Cl)cc1N(C)C(=O)C1CCCN(c2ncnc3onc(-c4ccc(F)cc4)c23)C1 (configuration not stated) | 2.19% (inactive) |  |
| O=C(Cc1ccsc1)N1CCN(S(=O)(=O)c2cc(C(F)(F)F)cc(C(F)(F)F)c2)CC1 | 0.221% (inactive) |  |
| CCCNC(=O)c1c(Cl)cnn1-c1ccc(C)cc1 |  | 9.53 µM (active) |
| CC(C)Cn1c(=O)c2ccccc2n2c(CCC(=O)N3CCN(c4cccc(Cl)c4)CC3)nnc12 | 4.18% (inactive) |  |
